Results from the supplement of paper PMC6555819.

Columns and labels:
Assay in all cases: PBM binding z-score (relative to random genomic background probes); higher = stronger binding; sequences stand for … in GC…GCGATTGACAGCGTAGAATGAAGG
[1] = test system: LXRa:RXRa (NR concentration 270 nM, RXRa partner concentration 90 nM)
Outline: (§1)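 Binding z-scores were set against random background probes. The data came from custom Agilent 4×180K protein-binding microarrays carrying double-stranded probes with 34-nt variable regions, incubated 1 h with ligand-free nuclear receptor dimers. Partner-specific antibodies detected binding, and scanned fluorescence was regression-normalized.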

[2] = test system: LXRa homodimer (NR concentration 270 nM)
Outline: as §1

[3] = test system: LXRb homodimer (NR concentration 270 nM)
Outline: as §1

[4] = test system: PPARg:RXRa (NR concentration 180 nM, RXRa partner concentration 90 nM)
Outline: as §1

[5] = test system: PPARg:RXRa 270nM:90nM, anti-RXR (NR concentration 270 nM, RXRa partner concentration 90 nM)
Outline: as §1

[6] = test system: PPARg:RXRa 30nM:10nM, anti-RXR (NR concentration 30 nM, RXRa partner concentration 10 nM)
Outline: as §1

[7] = test system: PPARg:RXRa 90nM:30nM, anti-RXR (NR concentration 90 nM, RXRa partner concentration 30 nM)
Outline: as §1

[8] = test system: PPARg:RXRa DBDmut IVT, anti-RXR (DBD mutation: RXRa K156A/R161A, NR concentration 270 nM, RXRa partner concentration 90 nM)
Outline: as §1

[9] = test system: PPARg:RXRa IVT, anti-PPARg (NR concentration 270 nM, RXRa partner concentration 90 nM)
Outline: as §1

[10] = test system: PPARg DBDmut:RXRa IVT, anti-PPARg (DBD mutation: PPARg1 K132A/R137A, NR concentration 270 nM, RXRa partner concentration 90 nM)
Outline: as §1

[11] = test system: PPARg DBDmut IVT, anti-PPARg (DBD mutation: PPARg1 K132A/R137A, NR concentration 270 nM)
Outline: as §1

[12] = test system: PPARg homodimer (NR concentration 180 nM)
Outline: as §1

[13] = test system: PXR:RXRa (NR concentration 270 nM, RXRa partner concentration 90 nM)
Outline: as §1

[14] = test system: PXR homodimer (NR concentration 270 nM)
Outline: as §1

[15] = test system: RARa:RXR (NR concentration 270 nM, RXRa partner concentration 90 nM)
Outline: as §1

[16] = test system: RARa homodimer (NR concentration 270 nM)
Outline: as §1

[17] = test system: RARb:RXRa (NR concentration 270 nM, RXRa partner concentration 90 nM)
Outline: as §1

[18] = test system: RARb homodimer (NR concentration 270 nM)
Outline: as §1

Sequence	PBM binding z-score [1]	PBM binding z-score [2]	PBM binding z-score [3]	PBM binding z-score [4]	PBM binding z-score [5]	PBM binding z-score [6]	PBM binding z-score [7]	PBM binding z-score [8]	PBM binding z-score [9]	PBM binding z-score [10]	PBM binding z-score [11]	PBM binding z-score [12]	PBM binding z-score [13]	PBM binding z-score [14]	PBM binding z-score [15]	PBM binding z-score [16]	PBM binding z-score [17]	PBM binding z-score [18]
AGTCAAAGTTCAGGACGAGGTAACGTTAAGCACG	3.74	1.1	0.0351	4.29	4.64	2.03	3.86	-0.183	1.92	0.603	0.235	2.35	3.11	1.65	2.78	0.838	4.3	3.3
ATCGAAAGGTCAAGGTGAGTATAGAGAAAGGGAA	–	2.78	3.58	8.08	7.77	5.24	7.07	3.34	5.43	2.02	1.2	4.09	5.13	1.19	5.85	2.51	–	5.32
CGAACTAGGTCAAGGGACAGTGAAAGGCGACGTA	2.17	-0.308	-0.604	8.6	7.25	5.85	7.35	7.79	8.18	–	0.0336	1.42	0.929	-0.504	1.71	0.0645	3.92	2.99
CCTCGGAGGACAGAAGGTCAAAGCTGTCCGCTTT	4.02	1.82	-0.421	0.66	2.18	-0.0409	1.41	0.187	0.662	-1.42	-2.33	2.07	3.39	0.288	–	0.206	3.74	4.26
CGTCCGAGGTCAAGGTCAGTGAAAGAGACTCGAA	6.22	1.31	1.54	7.82	7.45	3.9	6.47	4.18	5.07	0.688	-0.148	4.23	5.51	1.87	6.15	1.57	5.71	5.16
CGTTCAAGGTCAAAGGTCAGTGAAGAGATGACGG	–	4.39	2.52	–	9.86	11.2	11.5	5.39	6.57	2.57	1.79	6.36	7.19	3.57	8.99	5.48	5.89	5.42
CGTCAAAGGTCAAGGTCAGTGAAAGAGACTCGAA	–	3.09	3.05	–	8.78	6.2	8.38	4.74	6.36	3.41	4.07	6.26	6.26	1.8	6.98	4.06	–	5.34
CAAAATAGGTCAAAGGTCAAAGTCGAGCCAACCA	–	6.17	3.52	13.7	11.5	12.6	13.3	8.15	8.59	3.03	1.57	4.96	7.32	2.02	9.14	3.71	–	5.5
CGTCAAAGGTCAACTAAGGTAACGTAAAGCACGC	–	3.42	4.64	9.18	8.77	6.39	8.42	5.01	5.93	1.03	0.957	4.87	–	1.59	6.58	3.77	–	5.33
TCTCGGAGGTCACGAAAGGTCAGAGCTCGACATC	–	6.78	2.06	8.27	7.76	5.31	7.09	4.43	6.3	1.39	2.35	6.9	–	3.6	–	5.11	–	6.12
ACTCGGAGGTCAAAGGTCAGAGCTACGCCAGTGA	–	5.1	2.98	–	9.47	9.38	10.2	4.46	6.2	2.13	2.31	6.27	–	1.87	–	3.86	–	5.48
CTCGAAAGGTCATGCTCAGGTGAGTATACCAAAC	–	3.89	2.44	7.63	8.05	4.38	6.89	4.16	4.89	1.38	0.849	3.71	5.91	0.752	6.85	2.27	–	5.14
GCTTAGGGGTCAAAGGTTATAGCATGAATAGAAT	–	1.95	2.82	11.8	9.66	9.13	10.2	5.79	6.52	3.02	2.44	2.86	–	1.2	–	1.8	–	4.64
CCTTAGGGGTCAAGGTTATAGCACGGGTGGTACG	–	1.33	1.15	8.58	7.98	5.01	7.42	3.07	5.19	1.1	0.837	4.4	6.23	1.1	–	2.38	–	5.11
CGTCAAAGGTCAAGGTAACGTAACAGAAAGCAGC	–	2.47	2.82	9.12	8.51	6.2	8.31	4.8	6.15	3.88	3.1	4.75	5.33	0.602	6.56	2.85	–	5.16
ACTTAGGGGTCAACGAGGTTATAGCACGCGTATA	–	2.91	2.35	9.33	8.62	6.08	8.5	5.4	5.93	2.39	2.86	3.01	–	9.1	–	2.38	–	5.02
CCTCGGAGGTCAACAGGAGGTCAGAGCTGCCAGA	–	4.43	1.49	6.66	6.55	2.94	5.21	3.21	4.76	-0.0592	-0.488	5.25	–	1.63	–	1.53	–	5.7
CTACCAAGGTCAACAAGGTCGTTGATTACTATTC	–	3.79	1.23	5.57	6.01	2.68	4.51	4.52	4.74	1.26	1.4	4.44	–	12.6	6.63	3.35	–	5.25
